Source: PubChem
ERAP1 inh = blocks human ERAP1 aminopeptidase activity | recombinant ERAP1, Leu-AMC fluorescence, 60 min | inhibition, % at 10.7 µM | hit rate 0.15% among 340,000;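 active = mean replicate inhibition of at least 30%, or all replicates individually reaching that 30% level; inactive = mean below 30% and not every replicate reaching it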
FGF22 binding = FGF22 (human) thermal shift binding. Q9HCT0. recombinant FGF22 thermal shift, SYPRO orange fluorescence; percent of sucrose octasulfate shift, DMSO zero. activity (Tm shift, normalised), % at 9.99 µM. hit rate 1.5% among 340,000;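 active = mean Tm shift, scaled 0 neutral to 100 positive control, at about 1.3% or above, every replicate too, limit read from the data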
Target sequence (Q9HCT0 whole entry, looked up): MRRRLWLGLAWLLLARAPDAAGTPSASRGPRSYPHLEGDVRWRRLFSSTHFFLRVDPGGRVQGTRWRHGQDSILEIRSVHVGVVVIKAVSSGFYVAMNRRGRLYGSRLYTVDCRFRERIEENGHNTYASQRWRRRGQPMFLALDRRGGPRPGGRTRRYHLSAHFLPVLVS
CASP6 VEID inh = inhibitors of human caspase-6 | P55212 | purified caspase-6, Z-VEID-R110 cleavage fluorescence | inhibition, % at 12.5 µM | hit rate 0.53% among 350,000;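 active = mean inhibition across replicates at least about 35%, with every replicate also reaching that limit, limit read from the data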
SIRT5 block = inhibitors of human sirtuin-5 desuccinylase | Q9NXA8 | Purified SirT5, succinyl-peptide AMC, trypsin-coupled fluorescence | inhibition, % at 15 µM | hit rate 1.1% among 330,000; in the data active = inhibition above about 15%
Target sequence (Q9NXA8 whole entry, looked up): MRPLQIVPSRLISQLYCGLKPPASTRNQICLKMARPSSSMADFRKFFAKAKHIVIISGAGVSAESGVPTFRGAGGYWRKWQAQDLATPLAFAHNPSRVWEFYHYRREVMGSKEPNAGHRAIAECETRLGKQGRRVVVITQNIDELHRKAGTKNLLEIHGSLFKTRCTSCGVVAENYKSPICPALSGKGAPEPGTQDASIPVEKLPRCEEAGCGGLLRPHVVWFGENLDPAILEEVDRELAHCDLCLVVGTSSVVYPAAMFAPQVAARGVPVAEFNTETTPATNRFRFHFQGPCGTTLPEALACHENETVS
A number is an active result; . = inactive; / = no result given. Hits are enriched below; roughly 3.1% of the tested compounds scored in any of these assays.

SMILES | ERAP1 inh | FGF22 binding | CASP6 VEID inh | SIRT5 block
COc1cc(/C=C2\SC(c3ccc(C)cc3)=NC2=O)cc(OC)c1O | . | . | . | .
C[C@@H]1CN([C@H](C)CO)C(=O)c2cc(NS(=O)(=O)c3ccccc3)ccc2O[C@H]1CN(C)C(=O)Nc1cccc2ccccc12 | . | . | . | .
C[C@@H]1CN([C@@H](C)CO)C(=O)Cc2cc(N(C)C)ccc2O[C@H]1CN(C)S(=O)(=O)c1ccc(F)cc1 | . | . | . | .
O=C(O)c1cc(Cl)ccc1-c1ccc(/C=C/c2cc(C(F)(F)F)[nH]c(=O)n2)o1 | . | . | 45 | 20
O=C(Nc1c2c(nc3ccccc13)CCCC2)c1ccccc1Cl | . | 44 | . | .
COC(=O)N/N=C/C1=CCC2CC1C2(C)C (stereo not given) | . | . | . | .
O=C(Cc1ccccc1)N1C[C@@H]2[C@H](c3ccccc31)[C@@H](CO)N2C(=O)C1CCCCC1 | . | . | . | .
C[C@@H]1CCCCO[C@H](CN(C)Cc2ccc3c(c2)OCO3)[C@@H](C)CN([C@@H](C)CO)C(=O)c2cc(NC(=O)C3CCCCC3)ccc2O1 | . | 13.2 | . | .
COc1ccc(CN(C(=O)c2nsc(Cl)c2Cl)C(C(=O)NC2CCCC2)c2ccc(OC)cc2)cc1 (stereo not given) | . | 43 | . | .
COc1ccc(S(=O)(=O)N(C)C[C@@H]2OCCCC[C@@H](C)Oc3ccc(NS(=O)(=O)c4ccc(F)cc4)cc3C(=O)N([C@H](C)CO)C[C@H]2C)cc1 | . | . | . | 18.0
Cc1ccccc1S(=O)(=O)N1CC[C@@H]2[C@H]1c1cc(-c3ccc(C#N)cc3)ccc1N(C)[C@H]2CO | . | . | . | .
CC(C)CN(CCCNC(=O)CC1Oc2ccccc2NC1=O)CC(C)C (stereo not given) | . | . | . | .
COCCOC(=O)c1c(C)oc2ccc(NS(=O)(=O)c3ccccc3)cc12 | . | . | . | .
Cc1ccc(NC(=O)Nc2ccc3c(c2)C(=O)N(C)[C@@H]2CC[C@H](CC(=O)O)O[C@H]2CO3)cc1 | . | . | . | .
CC(C)(C)OC(=O)NCc1ccc(CNC(=O)c2nc[nH]c2C(=O)NCc2ccc(CNC(=O)OC(C)(C)C)cc2)cc1 | . | . | . | 16.0
COc1ccc(CN(C)C[C@@H]2OCCCC[C@@H](C)Oc3ccc(NS(=O)(=O)c4cn(C)cn4)cc3C(=O)N([C@H](C)CO)C[C@@H]2C)cc1 | . | . | . | .
O=C1/C(=C/c2ccccn2)SC(=S)N1CCc1ccccc1 | / | 1.6 | . | .
COc1ccc(-n2nc(C(=O)NCC(=O)NCC3COc4ccccc4O3)c3ccccc3c2=O)cc1OC (stereo not given) | . | / | . | .
OCCSCC(O)CC(O)c1ccccc1 (stereo not given) | . | . | . | .
C=CCN(C(=O)c1csnn1)C(C(=O)NCc1ccccc1)c1ccccc1F (stereo not given) | . | . | . | /
Cc1cc(C)c2nc(N3C(=O)C(O)=C(C(=O)c4ccco4)C3c3ccc(O)cc3)sc2c1 (stereo not given) | . | . | . | 17.4
O=C1CN(C(=O)NCC(=O)N[C@H](C(=O)O)c2ccccc2)c2ccccc2N1 | . | . | . | 18
COc1ccc(CC(=O)Nc2cc(S(=O)(=O)N3CCOCC3)ccc2N2CCOCC2)cc1 | . | 43.4 | . | .
Cc1ccc2nc(-c3ccc(O)c(O)c3)cn2c1 | . | . | 38 | .
COC(=O)CSc1nc(NCc2ccccc2)nc(N(C)C)n1 | . | 43.1 | . | .
SMILES | ERAP1 inh | FGF22 binding | CASP6 VEID inh | SIRT5 block
CO[C@H]1CN(C)C(=O)c2ccc(NC(=O)c3ccc(F)cc3)cc2OC[C@@H](C)N(C(C)=O)C[C@@H]1C | . | . | . | .
CC(C)(CO)NS(=O)(=O)c1ccc2c(c1)C(=NO)c1cc(S(=O)(=O)NC(C)(C)CO)ccc1-2 | . | 42.9 | . | .
CCCC(=O)Nc1ccc2c(c1)C(=O)N(C)[C@H]1CC[C@H](CC(=O)NCCOC)O[C@@H]1CO2 | / | . | / | /
CCOC(=O)C1=CCN(S(=O)(=O)c2ccccc2Br)C1c1ccc(Cl)c(Cl)c1 (stereo not given) | . | . | . | 25.0
COc1ccccc1NC(=S)N(CCCN(C)C)Cc1cc2cc3c(cc2[nH]c1=O)OCO3 | . | 44 | . | .
CCC(=O)Nc1ccc2c(c1)C(=O)N(C)[C@H]1CC[C@@H](CC(=O)NCC3CCCCC3)O[C@H]1CO2 | . | . | . | .
O=C(C[C@H]1C[C@@H]2c3cc(NS(=O)(=O)c4ccc(F)cc4)ccc3O[C@@H]2[C@H](CO)O1)NCCc1ccccc1 | . | . | . | .
COc1ccc(S(=O)(=O)Nc2ccc3c(c2)C(=O)N([C@H](C)CO)C[C@H](C)[C@H](CN(C)S(=O)(=O)c2ccc(F)cc2)OCCCC[C@@H](C)O3)cc1 | . | . | . | .
CN(C)CCCN(Cc1cc2cc3c(cc2[nH]c1=O)OCO3)C(=S)Nc1ccccc1 | . | 43 | . | .
C[C@H](CO)N1C[C@H](C)[C@H](CN(C)C(=O)CC2CC2)Oc2ncc(-c3ccc(C#N)cc3)cc2C1=O | . | . | . | .
C[C@H](CO)N1C[C@H](C)[C@@H](CN(C)Cc2ccc3c(c2)OCO3)Oc2ccc(NC(=O)Nc3cccc4ccccc34)cc2CC1=O | . | . | . | .
C[C@H](CO)N1C[C@H](C)[C@H](CN(C)C(=O)c2cnccn2)Oc2ncc(/C=C/c3ccccc3)cc2C1=O | . | . | . | .
O=C(CSc1nnnn1C1CCCCC1)N1CCCC1 | . | . | . | .
COC(=O)CNC(c1ccccc1)c1cc(Br)ccc1NC(C)=O (stereo not given) | . | 43 | . | .
N=C1/C(=C\c2ccc(OC(=O)c3ccco3)cc2)C(=O)N=C2SC=NN12 | . | 44 | . | .
COCCCNc1c2c(nc3ccccc13)CCC2 | . | 44 | . | /
CCCN(Cc1nnc(-c2ccccc2Cl)o1)C(=O)c1cc(S(=O)(=O)N2CCOCC2)ccc1F | . | . | . | 15.3
CC(=O)C1CCC2C3CCC4CC(OC(=O)CCC(=O)O)CCC4(C)C3C(=O)CC12C (stereo not given) | . | 44 | . | /
CC(C)(C)OC(=O)N(CCc1ccccc1)Cc1ccccc1OCc1cccc(NC(=O)C2CCCC2)c1 | . | . | . | 29
Cc1oc(-c2ccc(-c3ccccc3)cc2)nc1CN(C)C1CCOC1 (stereo not given) | . | . | . | 17.6
CCOC(=O)N1CCN(C(=O)Cc2ccccc2[N+](=O)[O-])CC1 | . | . | 35 | .
COc1ccc(CCNC(=O)COC(=O)c2ccc([N+](=O)[O-])o2)cc1 | . | . | 58.6 | .
Cc1ccc(NC(=O)c2n[nH]c(=O)c3ccccc23)cc1S(=O)(=O)N1CCOCC1 | . | 43.0 | . | /
O=C1CN(CCN2CC(=O)N(Cc3ccccc3)C(=O)C2)CC(=O)N1Cc1ccccc1 | . | 44 | . | /
CCn1c(SCC(=O)Nc2nccs2)nnc1C1CC1 | . | . | . | .
COc1ccc(NC(=O)N[C@@H]2CC[C@H](CCn3cc(-c4ccc(F)cc4)nn3)O[C@H]2CO)cc1 | . | . | . | .
Cc1ccccc1S(=O)(=O)/N=C(/c1ccccc1)N1CCOCC1 | . | . | . | 16
CCOC(=O)c1sc(C)c2c(=O)n(Cc3ccc(Cl)cc3)cnc12 | . | . | 49.9 | .
Cn1nnnc1SCC(=O)NNC(=O)c1ccc(Cl)cc1 | . | 44 | . | .
CCn1c(N2CCN(S(=O)(=O)CC)CC2)nc2ccccc21 | . | . | . | .
